Assay outcomes from PubChem.
Marburg entry inh: blocks Marburg virus binding to or entry into cells. 300,000 tested, 1.8% active. AID 540276. Potency, µM (doses to about 37.8 µM), inactives show top-dose activity change, negative = inhibition, usual class: inhibitors. Marburg virus pseudotyped entry inhibition, cell reporter; calls by dose curve; tested in HEK293 cells; further: potency means the concentration at half of the fitted maximal effect; on the % scale 0 is the no-effect control and ±100 the full control effect
LASV entry inh: blocks Lassa virus binding to or entry into cells | Lassa virus pseudotype entry inhibition, cell reporter | Potency, µM (series often up to 37.9 µM), for inactives: top-dose activity change, negative = inhibition, actives largely listed as inhibitors | 300,000 tested, 1.2% active | AID 540256; calls by dose curve; tested in HEK293 cells; further: potency means the concentration at half of the fitted maximal effect; on the % scale 0 is the no-effect control and ±100 the full control effect; nearly all actives have a fitted effect of over 50% in size
HCMV antiviral: human cytomegalovirus inhibition; HFF cells, HCMV-luciferase reporter, 72 h; stronger effect = lower value; activity change, negative = inhibition, % at 57.5 µM; 410,000 tested, 4.5% active; AID 1259415; in the data active means activity change below about -60%; inconclusive means no clear call, values can overlap the other calls; inactive means above about -39%; further: on the % scale 0 is the no-effect control and ±100 the full control effect
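Human foreskin fibroblasts infected with luciferase-reporter HCMV at MOI 1 PFU/cell, compounds at two doses. Luciferase measured 72 h post infection; normalized to buffer-only basal and Salinomycin (10uM) controls.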
Vaccinia mCherry: inhibitors of vaccinia virus infection (mCherry reporter signal); 310,000 tested, 0.63% active; Vaccinia virus mCherry reporter infection, fluorescence; Potency, µM (series often up to 36.5 µM), without a hit: top-dose activity change, negative = inhibition, usual class: inhibitors; AID 720579; calls by dose curve; tested in A549 cells; further: potency means the concentration at half of the fitted maximal effect; on the % scale 0 is the no-effect control and ±100 the full control effect; nearly all actives have a fitted effect of over 35% in size
HCV inh: inhibitors of hepatitis C virus infection. 340,000 tested, 3.4% active. Huh7.5.1 HCVcc-Cre infection, luciferase reporter, 44 h. Potency, µM (doses to about 41.8 µM), inactives show at the top dose activity change, negative = inhibition, actives largely listed as inhibitors; further: potency means the concentration at half of the fitted maximal effect; on the % scale 0 is the no-effect control and ±100 the full control effect
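Luciferase read-out (15 sec integration) after a 15 min room-temperature substrate step quantifies HCVcc-Cre infection. Cells, 1,000 per well, had compound added 4 h post-plating, then virus at ~0.5 moi, and were cultured 44 h.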
VACV Venus inh: vaccinia inhibition (Venus reporter). Vaccinia virus Venus reporter expression, fluorescence. Potency, µM (titrated, usually from 36.5 µM), for inactives: at the highest dose activity change, negative = inhibition, hits mostly inhibitors. 330,000 tested, 0.46% active. AID 720580; calls by dose curve; tested in A549 cells; further: potency means the concentration at half of the fitted maximal effect; on the % scale 0 is the no-effect control and ±100 the full control effect; nearly all actives have a fitted effect of over 30% in size
HCV inh confirm: HCV inhibition, cherry-pick confirmation | shares compounds with HCV inh | HCVcc-Cre infectious virus cell assay, luciferase, inhibition | Potency, µM (titrated, usually from 41.8 µM), without a hit: top-dose activity, negative = inhibition, usual class: inhibitors | 640 tested, 78% active | AID 720575; further: potency means the concentration at half of the fitted maximal effect; nearly all actives have a fitted effect of over 80% in size
HCV cytotox: toxic to HCV host cells, flagging false HCV inhibitors. Potency, µM (highest dose often 41.8 µM), for the others: at the top dose activity change, negative = cytotoxicity, actives largely listed as inhibitors. HCV host cell line cytotoxicity counterscreen. 640 tested, 22% active. shares compounds with HCV inh;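 further: potency means the concentration at half of the fitted maximal effect; 44 h compound exposure; on the % scale 0 is the no-effect control and ±100 the full control effect; nearly all actives have a fitted effect of over 55% in size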
* hit, by the source's call; i = inactive; u = inconclusive; x = not tested or not shown; [ ] = dose if it differs, or a comment. Compounds with a hit are over-represented: about 7.8% of the library has one in this group of screens. Unless noted, the call rests on the fitted dose curve; in most records, active means well fitted curve in the direction sought with a large enough effect; inconclusive means small, poorly fitted or top-dose-only effect, or another doubt; inactive means no such curve, though single readings can be large; an effect the other way counts as inactive or inconclusive.

SMILES | Marburg entry inh | LASV entry inh | HCMV antiviral | Vaccinia mCherry | HCV inh | VACV Venus inh | HCV inh confirm | HCV cytotox
CC1CN(C)C(C)CC1OC(=O)C(c1ccccc1)c1ccccc1 (stereo not given) | x | x | -6 | x | u | x | 25µM* | -22%
COc1cc(Cl)c(C)cc1NC(=O)CSc1cc(Cl)ccc1Cl | -15% | u | 92 | -12% | u | -9% | 11µM* | -28%
CC(=O)c1sc(NC(=O)CCS(=O)(=O)c2ccc(C)cc2)nc1C | u | -25% | 4 | -28% | 2.8µM* | u | u | u
c1cnc2c(c1)ccc1cccnc12 | 5.8µM* | 3.7µM* | -99* | 3.5µM* | 8.9µM* | u | 7µM* | -65%
Cc1ccc(SCCN2CCC(C(C)(C)C)CCC2=O)cc1 (stereo not given) | x | x | -6 | -3% | -1% | -21% | x | x
Cc1nn(C)c(Nc2ccc(Br)cc2)c1Br | -22%[46.1 µM] | x | -83* | -16% | 3.5µM* | -16% | 5µM* | 8.9µM*
COc1ccc(OC)c(NC(=O)c2ccccc2SC)c1 | u | -5% | -35 | x | 8.9µM* | x | u | -13%
COc1ccccc1OCC(=O)OCC(=O)Nc1ncc(Cl)cc1Cl | -17%[46.1 µM] | -4% | -3 | x | 1% | 1% | x | x
O=C(/C=C/c1ccccc1)N[C@H]1CC[C@@]23CCCN2C(=O)CCC[C@H]3[C@H]1Cc1ccccc1 | x | x | -6 | x | x | x | x | x
CCC1CCCCN1S(=O)(=O)c1ccc(C(=O)Nc2nnc(-c3ccccc3Cl)o2)cc1 (stereo not given) | u | u | x | u | u | -26% | x | x
COC(=O)N1C(c2ccccc2)=Cc2ccccc2C1C1(C(=O)OC)CCCC1=O (stereo not given) | -1%[14.2 µM] | u | x | x | x | x | x | x
Cc1ccc(Cn2ncc3c(N4CCN(CCc5ccccc5)CC4)ncnc32)cc1 | u | -20% | -31 | -25% | 5µM* | -15% | 11µM* | 25µM*
CCOC(=O)C1=C(CN(C)Cc2ccccc2)NC(=O)NC1c1ccc(OC(C)C)cc1 (stereo not given) | u | -27%[46.1 µM] | -20 | 3% | x | 3% | x | x
O=C(Nc1ccc(CN2CCS(=O)(=O)CC2)cc1)c1ccc(C(F)(F)F)cc1 | u | -29% | -61* | -26% | 5.6µM* | -14% | 5µM* | 13µM*
O=C(Nc1ccc(S(=O)(=O)Nc2ccccc2)cc1)c1ccc(CN2CCOCC2)cc1 | x | x | -90* | x | 2.2µM* | x | 1.8µM* | -93%
O=C(Nc1ncc(Cc2ccc(SC(F)F)cc2)s1)c1ccccc1 | -4% | u | u | u | u | -30% | 14µM* | 28µM*
COCCCNc1nccc2[nH]c(-c3cccc(C)c3)nc12 | x | x | 26 | x | x | x | x | x
C=C1C(=O)O[C@@]23[C@H]1CC[C@@H](C)[C@@H]2CC[C@@]1(C)O[C@@H]31 | x | x | x | u | 2.8µM* | u | u | -12%
NS(=O)(=O)c1ccc(N=Nc2ccc(O)c3ncccc23)cc1 | x | x | -97* | u | 3.5µM* | 10µM* | 7.9µM* | 8.9µM*
O=C(NC1(C(F)(F)F)Oc2ccccc2O1)N1CCC2(CC1)OCCO2 | u | -25%[14.3 µM] | 41 | u | u | -21% | u | u
Cc1cc(C(=O)CSc2nnc(-c3ccco3)o2)c(C)n1Cc1ccco1 | -18% | 1% | -34 | -11% | u | 3% | 16µM* | u
CCn1c2c(c(=N)c3ccccc31)CCC2 | -26% | -1% | -77* | -3% | 8.9µM* | -18% | 25µM* | u
COc1cc(CCC(O)CC(=O)CCc2ccccc2)ccc1O (stereo not given) | x | x | 3 | 6% | 1.1µM* | 4% | -23% | 33%
CC(C)(C)C1C/C(=C/c2ccccn2)C(=O)/C(=C/c2ccccn2)C1 (stereo not given) | x | x | x | u | 0.89µM* | u | 1µM* | 1.4µM*
CCc1nn2cc(C(=O)c3ccccc3O)cnc2c1-c1ccc(F)cc1 | -31% | -13% | 27 | -13% | u | -13% | 11µM* | -10%
SMILES | Marburg entry inh | LASV entry inh | HCMV antiviral | Vaccinia mCherry | HCV inh | VACV Venus inh | HCV inh confirm | HCV cytotox
CCOC(=O)c1ccc(NC(=O)c2nc[nH]c2C(=O)NC)cc1 | x | x | 6 | i | u | -10% | x | x
C=CCOC(=O)N[C@H](c1ccc(-c2ccccc2)cc1)[C@H](C)C=CCC(=O)OC | -4%[14.2 µM] | u | x | x | x | x | x | x
Cn1c2ccccc2c(=O)c2ccc(C#Cc3ccc(N)cc3)cc21 | x | x | u | u | 6.3µM* | u | 22µM* | 41%
Cc1nc2cccnc2n1C1CCN(C(=O)Nc2ccc(Cl)cc2)CC1 | x | 13%[46.1 µM] | 9 | 4% | x | 0% | x | x
CCOc1nc(-c2ccccc2O)nc2ccccc12 | 3% | 2% | 4 | -8% | u | 0% | 6.3µM* | 0.89µM*
Cc1cccc(OCC(=O)Nc2nc3c(s2)CC(C(C)(C)C)CC3)c1C (stereo not given) | 10%[46.1 µM] | 5%[46.1 µM] | 8 | i | x | -5% | x | x
CCOc1ccccc1CNC(=O)c1ccc(Sc2ccc(Cl)cc2)c(NC(C)=O)c1 | -22% | -1% | -22 | -1% | u | -13% | 13µM* | 18%
O=C(Nc1cc(C(F)(F)F)ccc1N1CCCCC1)c1ccc(Br)o1 | -26% | -17% | -12 | x | 5µM* | x | 14µM* | 8%
CCOc1ccc(C(C)=O)cc1COc1ccc(-n2cnnn2)cc1 | 2% | -9% | -11 | x | 2.8µM* | 2% | 0.31µM* | -22%
O=C(N/N=C/c1c[nH]c2ccccc12)c1cc(Br)ccc1O | x | x | 19 | x | 15% | x | x | x
CCOC(=O)CNC(=O)C(Cc1ccccc1)NC(=O)OCc1ccccc1 (stereo not given) | x | x | -3 | x | 3% | x | x | x
COc1ccc(CCn2c(SCC(=O)Nc3cc(C)on3)nc3ccsc3c2=O)cc1OC | u | -43% | -12 | x | u | x | u | 25%
Nc1ccc(/C=C/c2ccc3cccnc3c2)cc1 | x | x | x | 17% | x | -4% | x | x
CC(Nc1nc(N2CCCCC2)nc2ccccc12)c1ccccc1 (stereo not given) | u | u | -36 | x | u | x | x | x
COCOc1c2c(c(OCOC)c3c(OCOC)cccc13)C(=NNS(=O)(=O)c1ccc(C)cc1)C1=C2CCCC1 | -17%[14.2 µM] | x | x | x | x | x | x | x
CCOC(=O)c1c(-c2ccccc2)oc2ccc(O)cc12 | x | x | -1 | x | 2.8µM* | x | 14µM* | -30%
CCOc1ccccc1N1Cc2cc(C)c(C)cc2C1 | x | x | 3 | -21% | u | -9% | x | x
CCOC(=O)[C@@H]1CSCCS(=O)(=O)N1C(=O)[C@H](Cc1ccccc1)NC(=O)OC(C)(C)C | x | x | -5 | x | x | x | x | x
